Compounds without any hit were thinned out: in the full panel of roughly 83,000, 20% have a hit.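 Each cell line was grown in a 96-well plate and treated with one concentration of compound for 48 hours. Values below 10 were considered active.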 A number with no mark means an inactive call. The source made the active and inactive calls.
What was measured:
Assay in all cases: NCI-60 one-dose screen, 48 h (100 = growth as untreated, 0 = no growth, -100 = all killed)
Settings in all cases: 10 µM unless noted
NCI-H23 lung = tested on: NCI-H23 lung
NCI-H226 lung = tested on: NCI-H226 lung
NCI-H322M lung = tested on: NCI-H322M lung
HOP-62 NSCLC = tested on: HOP-62 NSCLC
NCI-H460 lung = tested on: NCI-H460 lung
HOP-92 NSCLC = tested on: HOP-92 NSCLC
NCI-H522 lung = tested on: NCI-H522 lung
A549/ATCC NSCLC = tested on: A549/ATCC NSCLC
786-0 renal = tested on: 786-0 renal
COLO 205 colon = tested on: COLO 205 colon
DU-145 prostate = tested on: DU-145 prostate
K-562 leukemia = tested on: K-562 leukemia
MALME-3M melanoma = tested on: MALME-3M melanoma
MDA-MB-231 breast = tested on: MDA-MB-231 breast
RXF 393 renal = tested on: RXF 393 renal
SF-268 CNS = tested on: SF-268 CNS
SF-295 CNS = tested on: SF-295 CNS
SF-539 CNS = tested on: SF-539 CNS
UACC-257 melanoma = tested on: UACC-257 melanoma
M14 melanoma = tested on: M14 melanoma

Row | SMILES | growth (NCI-H23 lung) | growth (NCI-H226 lung) | growth (NCI-H322M lung) | growth (HOP-62 NSCLC) | growth (NCI-H460 lung) | growth (HOP-92 NSCLC) | growth (NCI-H522 lung) | growth (A549/ATCC NSCLC) | growth (786-0 renal) | growth (COLO 205 colon) | growth (DU-145 prostate) | growth (K-562 leukemia) | growth (MALME-3M melanoma) | growth (MDA-MB-231 breast) | growth (RXF 393 renal) | growth (SF-268 CNS) | growth (SF-295 CNS) | growth (SF-539 CNS) | growth (UACC-257 melanoma) | growth (M14 melanoma)
1 | N=C(N)c1ccc(OCCCCCCCCCCOc2ccc(C(=N)N)cc2)cc1 | -69.5% (active) | -71.7% (active) | -99% (active) | -76.6% (active) | -88.6% (active) | -86.1% (active) | -75.8% (active) | -85.4% (active) | -89.8% (active) | -61.6% (active) | -96.6% (active) | -67.5% (active) | -81.8% (active) | -91.7% (active) | -82.8% (active) | -81.3% (active) | -82.4% (active) | -87% (active) | -69.7% (active) | -85.6% (active)
2 | COc1cc(CC(=O)c2ccc(O)c(OC)c2)ccc1O | 103% | 81.9% | 89.6% | 91.4% | 100% | 84.5% | 88.4% | 79.5% | 104% | 107% | 108% | 89.1% | 107% | 88.6% | 102% | 102% | 98.9% | 103% | 80.1% | 102%
3 | N#Cc1c(NC(=O)NCc2ccccc2)sc2c1CCCC2 | 29% | 29.5% | 42.2% | 40.2% | 2.62% (active) | 42% | 21.9% | 28.5% | 35.6% | 10.1% | 10.1% | 14% | 47.5% | 18.8% | 0.0173% (active) | 46.9% | 21% | -1.85% (active) | 68% | 10.6%
4 | COc1cccc(C(=O)NNc2nc(Cl)nc(N3CCN(C(c4ccccc4)c4ccccc4)CC3)n2)c1 | 45.3% | 94.9% | 88.9% | 92.8% | 102% | 77% | -13.6% (active) | 101% | 82% | 76.6% | 101% | -34.7% (active) | 84.1% | 59% | 78.4% | 99.3% | 96.3% | 90.8% | 88.4% | 45.4%
5 | Cc1cc2c(C(=O)NCC#N)cccc2n1-c1nc2c(c(NCc3ccccc3)n1)CCCC2 | -41.8% (active) | -69.3% (active) | -19.5% (active) | -16.9% (active) | -35.7% (active) | -63.4% (active) | -24.9% (active) | -38.9% (active) | -56.8% (active) | -51% (active) | 2.51% (active) | 1.31% (active) | -72.1% (active) | -78.9% (active) | -68.9% (active) | -35.1% (active) | -76.2% (active) | -24.5% (active) | -36.4% (active) | -45% (active)
6 | CC(=O)O[C@H]1Cc2c([nH]c3ccccc23)[C@@H](c2ccc(Cl)cc2)N1C(=O)CCNC(C)(C)C | 84.5% | 69% | 65.9% | 69.1% | 37.5% | 14.1% | 63.9% | 76.3% | 53.1% | 53.7% | 65.2% | 8.71% (active) | -37.8% (active) | -26% (active) | 39.6% | 61.3% | 68.3% | 40.1% | 65.1% | -0.737% (active)
7 | COc1cccc(-c2ccc3c(c2)NC(=O)/C3=C\c2ccc[nH]2)c1 | 31.4% | 50.5% | 45.2% | 62.7% | 11.5% | 93.5% | 10.4% | 57.1% | 48.1% | 30% | 65.7% | 12.4% | 51.9% | 53.4% | 32.2% | 80.8% | 61.8% | 45.4% | 77% | 39.2%

— PubChem BioAssay (NCI)
